{"source": "PubChem BioAssay AID2100", "about": "(National Center for Advancing Translational Sciences (NCATS), 2009)", "note": "Hit rate of the full screen: of about 300,000 compounds, about 1,200 (0.4%) were called active. Where a call stands in place of a potency, no number is given. Another 3% or so got no clear call; they are omitted. Calls come from the whole dose curve; as a rule, active = well fitted inhibition curve with a large enough effect; inconclusive = small, poorly fitted or top-dose-only effect, or another doubt; inactive = no such curve, though single readings can be large or run the other way. The sample as a whole holds a higher share of actives than the screen did. Potency is the fitted concentration of half-maximal effect."}
{"target": "Lysosomal alpha-glucosidase (Homo sapiens) (UniProt P10253)", "test": "qHTS Assay for Inhibitors and Activators of Human alpha-Glucosidase Cleavage of Glycogen;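 note: the screen sought inhibitors and activators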", "settings": "recombinant GAA, glycogen substrate, Amplex Red glucose oxidase fluorescence; series mostly up to 76.3 µM", "in_short": "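qHTS, 1536-well; enzyme 4 nM final; cpd up to 77 uM; substrate bovine liver glycogen 30 ug; 50 mM citrate/phosphate pH 5.0, 0.01% Tween-20; 37 C, 40 min; Amplex Red detection 45 min RT; Hill fit → AC50.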"}
{"smiles": "Cc1nc(NNC(=O)c2ccccc2)cc(-c2ccccc2)n1", "Potency": "22.4 µM (active)"}
{"smiles": "COc1ccc(-c2noc(CSc3nc4ccc(C)cc4[nH]3)n2)cc1", "Potency": "inactive"}
{"smiles": "O=C(Cn1nc(C(F)(F)F)c2c1CCCC2)Nc1ccc(Cl)cc1", "Potency": "inactive"}
{"smiles": "C/C(=N\\Nc1nc(Nc2ccccc2)nc(N2CCOCC2)n1)c1cccs1", "Potency": "inactive"}
{"smiles": "C=CCNc1scc(-c2ccccc2)[n+]1CC=C", "Potency": "inactive"}
{"smiles": "Cc1[nH]n(-c2cccc(Cl)c2)c(=O)c1/C=N/n1c(C)nc2ccccc2c1=O", "Potency": "inactive"}
{"smiles": "CCC(O)CNc1nc(-n2nc(C)cc2C)nc2sc3c(c12)CC(C)(C)OC3", "note": "(centres undefined)", "Potency": "inactive"}
{"smiles": "Cc1ccc(/C=N/NC(=O)CSc2nc3ccccc3o2)cc1", "Potency": "inactive"}
{"smiles": "CCOc1ccc(N(Cc2ccccc2)C(=O)c2nc(S(C)(=O)=O)ncc2Cl)cc1", "Potency": "inactive"}
{"smiles": "Cc1cccc(NC(=O)c2cc3c(C)nn(-c4ccccc4)c3s2)c1", "Potency": "inactive"}
{"smiles": "CCc1ccc(NC(=O)c2sc3nc4c(cc3c2N)CN(CC)CC4)cc1", "Potency": "inactive"}
{"smiles": "COc1cc(SC)ccc1C(=O)Nc1nc(C)cs1", "Potency": "inactive"}
{"smiles": "CC(C)C1N=C2c3ccccc3N=C(SCC(=O)c3ccc(O)c(O)c3)N2C1=O", "note": "(centres undefined)", "Potency": "12.5 µM (active)"}
{"smiles": "COc1cccc(NC(=O)CN2C(=O)c3ccccc3Sc3ncccc32)c1", "Potency": "inactive"}
{"smiles": "Cc1ccc(C(=O)NNC(=O)c2cccs2)cc1", "Potency": "inactive"}
{"smiles": "CC1=CC(C)(C)N(C(=O)CSc2nnc(-c3ccccc3)o2)c2ccc(C)cc21", "Potency": "inactive"}
{"smiles": "O=C(Nc1nc2c(s1)CCCC2)c1ccccc1F", "Potency": "inactive"}
{"smiles": "Cc1cc(C)n2nc(C(=O)NC(C)(C)C)nc2n1", "Potency": "inactive"}
{"smiles": "CC(=O)N1CCN(c2ccc(NCc3ccc(C(C)C)cc3)cc2)CC1", "Potency": "31.6 µM (active)"}
{"smiles": "COc1ccc(S(=O)(=O)Nc2cc3c(C(=O)OC(C)C)c(C)oc3c3ccccc23)cc1", "Potency": "inactive"}
{"smiles": "O=C(Cc1c(Cl)cccc1Cl)NC1CC1", "Potency": "inactive"}
{"smiles": "Cc1cc(C)n2nc(C(=O)N3CCN(Cc4ccc5c(c4)OCO5)CC3)nc2n1", "Potency": "inactive"}
{"smiles": "C/C(=N\\O)C1(C)N(O)C(C)(C)C(c2ccc(Br)cc2)=[N+]1[O-]", "note": "(centres undefined)", "Potency": "6.26 µM (active)"}
{"smiles": "Cc1csc(NC(=O)Nc2ccccc2[N+](=O)[O-])n1", "Potency": "inactive"}
{"smiles": "Fc1ccccc1N=C1Nc2cccc3cccc1c23", "Potency": "inactive"}
{"smiles": "CCc1ccc(C(=O)CC2(O)C(=O)N(CCc3ccccc3)c3ccc(Br)cc32)cc1", "note": "(centres undefined)", "Potency": "inactive"}
{"smiles": "O=[N+]([O-])c1ccc(O)c(/C=N/Nc2ccccc2[N+](=O)[O-])c1", "Potency": "inactive"}
{"smiles": "COc1cccc(CC(=O)Nc2nc(-c3ccc(OC)c(OC)c3)cs2)c1", "Potency": "inactive"}
{"smiles": "CC(=O)Oc1cccc(N2C(=O)CC(Nc3ccc(N4CCOCC4)cc3)C2=O)c1", "note": "(centres undefined)", "Potency": "35.5 µM (active)"}
{"smiles": "O=C(O)/C=C/C(=O)NNc1ccc([N+](=O)[O-])cc1", "Potency": "14 µM (active)"}
{"smiles": "O=C(O)c1ccccc1C(=O)Nc1ccccc1[N+](=O)[O-]", "Potency": "inactive"}
{"smiles": "CC(=O)c1ccc(NC(=O)Nc2ccc([N+](=O)[O-])cc2C)cc1", "Potency": "inactive"}
{"smiles": "CC(=O)c1ccc(NC(=O)c2nc(-c3ccc(C)cc3)n3c2CCCCC3)cc1", "Potency": "inactive"}
{"smiles": "O=c1c2ccccc2ncn1/N=C/c1ccccc1", "Potency": "inactive"}
{"smiles": "COc1ccc(S(=O)(=O)c2cn(C)c3cc(N4CCCCC4)c(F)cc3c2=O)cc1", "Potency": "inactive"}
{"smiles": "Cc1ccc(NC(=O)Nc2ccccc2)c(Br)c1", "Potency": "inactive"}
{"smiles": "Cc1cc(Nc2ccccc2)n(C(=O)c2ccc(N)cc2)n1", "Potency": "inactive"}
